# From PubChem
# GalR3 antagonist: human GalR3 antagonism; HEK293 GalR3-CNG cAMP membrane potential fluorescence; galR3 body fused to GalR1 C-terminus; O60755; inhibition, % at 3 µM; actives 0.44% (n = 360,000);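 active = inhibition above the screen-wide average plus 3 SD, cut at about 13% in these data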;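 note: forskolin and galanin both at EC90 stimulate the cells; cAMP rise reported by CNG channel membrane potential dye signal; 0% = forskolin plus galanin with DMSO and 100% = forskolin alone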
# COUP-TFII inh: NR2F2 (human) inhibition, primary screen; HEK293T NGFI-A luciferase reporter, luminescence; P24468; actives 0.7% (n = 370,000); inhibition, % at 8.6 µM;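 active = inhibition above a per-plate cutoff, mean inhibition of test wells between control levels plus 3 SD, cut at about 38% in these data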;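 note: cells cotransfected with COUP-TFII expression vector driving the NGFI-A reporter; 0% = median of COUP-TF2 test wells and 100% = reporter-only cells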
# Target sequence (P24468 whole entry, looked up): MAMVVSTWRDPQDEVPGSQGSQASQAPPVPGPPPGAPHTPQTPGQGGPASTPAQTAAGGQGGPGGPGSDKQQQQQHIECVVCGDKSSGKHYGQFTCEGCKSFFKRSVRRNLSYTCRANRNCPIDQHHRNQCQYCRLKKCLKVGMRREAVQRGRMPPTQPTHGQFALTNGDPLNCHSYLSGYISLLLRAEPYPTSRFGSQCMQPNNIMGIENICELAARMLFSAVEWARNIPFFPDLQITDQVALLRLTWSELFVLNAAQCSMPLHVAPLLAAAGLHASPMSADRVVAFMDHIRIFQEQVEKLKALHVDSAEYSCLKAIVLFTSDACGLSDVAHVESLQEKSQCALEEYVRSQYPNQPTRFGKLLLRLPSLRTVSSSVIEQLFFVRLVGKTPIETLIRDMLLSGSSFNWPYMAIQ
# Gli-Sufu block: blocks Gli-Sufu signaling in a luciferase reporter. inhibition, % at 5 µM. AID 588413. actives 0.74% (n = 340,000). Sufu-KO-LIGHT fibroblasts, Gli luciferase reporter luminescence;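 active = inhibition above about 55%, limit read from the data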;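 note: 0% = DMSO-treated cells and 100% = wells with medium but no cells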
# Env fusion inh: HIV envelope-mediated fusion inhibition | HeLa-JRFL Env/CEM21 cell fusion, luciferase | inhibition, % at 12.3 µM | actives 1.1% (n = 360,000) | AID 651610;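 active = mean replicate inhibition score of at least 50 and every replicate individually at or above 50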;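 note: 0% = plate neutral controls and 100% = maraviroc near 300 nM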
# aDG glyco act: increases alpha dystroglycan glycosylation; actives 0.22% (n = 360,000); AID 624168; Pro5-aDG cells, alpha-DG glycosylation AlphaScreen (IIH6); 0% Pro5, 100% B10-LARGE cell signal; activation, % at 10 µM;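 active = activation of at least 8% versus controls, or a plate z-score of at least 8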;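 note: Pro5 are CHO cells carrying HIG-tagged alpha-DG that lacks glycosylation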
# * hit, by the source's call; . = not tested or not shown; [ ] = dose if it differs, or a comment. The list is not random: actives were taken first. Their share in the collection is about 2.1%.
SMILES,GalR3 antagonist,COUP-TFII inh,Gli-Sufu block,Env fusion inh,aDG glyco act
COc1ccc(-c2cc(=O)oc3c(C)c(O)c(CN(C)C)cc23)cc1,-2.0,4.9,2.1,73.1*,0.2
Cc1ccccc1S(=O)(=O)NC(=O)C1(C)CCN1C(=O)CCc1ccc(Cl)cc1Cl (stereo not given),-4.9,12.9,.,71.0*,-0.1
COC(=O)[C@@]1(C)[C@H]2C(=O)N(Cc3ccccc3)C(=O)[C@H]2[C@H]2CN=C(SCc3ccc(C)cc3)N21,-4.8,12.2,0.2,65.1*,0.2
CC(=NNC(=S)Nc1cccc(Cl)c1)c1ccccn1,-2.7,7.5,56.8*,3.7,-0.6
C[C@H](CO)N1C[C@H](C)[C@H](CN(C)S(=O)(=O)c2cccs2)Oc2ccc(NC(=O)CCN3CCOCC3)cc2CC1=O,.,.,.,55.5*[16.7 µM],.
C[C@@H]1CCCCO[C@@H](CN(C)Cc2ccc(C(F)(F)F)cc2)[C@H](C)CN([C@H](C)CO)C(=O)c2cc(NC(=O)c3ccccc3)ccc2O1,.,.,.,78.6*[16.7 µM],.
C[C@H](CO)N1C[C@H](C)[C@H](CN(C)S(=O)(=O)c2cccs2)Oc2ccc(NC(=O)C3CCCCC3)cc2CC1=O,.,.,.,61.1*[16.7 µM],.
COc1ccc(NC(=O)Nc2ccc3c(c2)C(=O)N([C@H](C)CO)C[C@H](C)[C@@H](CN(C)S(=O)(=O)c2ccc(C)cc2)OCCCC[C@@H](C)O3)cc1,.,.,.,7.0[16.7 µM],.
COc1ccc(-n2ncc(S(=O)(=O)c3ccccc3)c2-c2ccc(Cl)cc2)cc1,-6.8,7.9,13.4,60.5*,0.0
O=C(/C=C/c1ccco1)Nc1cccc(C(=O)Nc2ccccc2C(=O)O)c1,3.0,10.8,-3.5,88.1*,0.1
O=C(NCc1ccccc1)C(=O)NCC1COc2ccccc2O1 (stereo not given),-3.5,-9.8,-14.6,.,0.0
CCCC(=O)Nc1ccc2c(c1)C(=O)N(C)C[C@H](OC)[C@@H](C)CN(Cc1cncnc1)[C@H](C)CO2,.,.,.,-0.9[16.7 µM],.
CN(C)CCN1C(=O)c2oc3ccccc3c(=O)c2C1c1ccc(F)cc1 (stereo not given),-7.1,6.6,1.2,-67.7,-0.1
O=S(=O)(c1ccc2c(c1)OCCO2)N1CCC(c2nc3ccccc3[nH]2)CC1,-4.7,6.5,2.8,1.7,0.0
O=C(C[C@H]1CC[C@@H]2[C@H](COC[C@@H](O)CN2S(=O)(=O)c2ccc(Cl)cc2)O1)NCc1ccncn1,.,.,.,-9.6[16.7 µM],.
COc1cc2c3c([nH]c2cc1F)C(=O)NCC3,-0.5,6.2,-28.8,58.6*,-0.1
C[C@H](CO)N1C[C@H](C)[C@@H](CN(C)S(=O)(=O)c2ccc(F)cc2)OCCCC[C@H](C)Oc2ccc(NC(=O)Nc3ccc(C(F)(F)F)cc3)cc2C1=O,.,.,.,56.8*[16.7 µM],.
CC[C@@]12C(=O)N(c3cccc(Br)c3)C(=O)N1[C@H](c1cccc(C)c1)[C@@H]1C(=O)N(Cc3ccccc3)C(=O)[C@@H]12,-6.6,6.8,-2.6,64.7*,0.2
C[C@H](CO)N1C[C@H](C)[C@H](CN(C)C(=O)C2CCC2)Oc2ncc(C#CC3(O)CCCC3)cc2C1=O,.,.,.,-5.7[16.7 µM],.
CO[C@H]1CN(C)C(=O)c2cc(NC(=O)Nc3cccc(Cl)c3)ccc2OC[C@@H](C)NC[C@H]1C,.,.,.,10.2[16.7 µM],.
COc1cccc2c1C(=O)c1c(O)c3c(c(O)c1C2=O)CC(O)(C(C)=O)CC3OC1CC(O)C(O)C(C)O1 (stereo not given),-7.9,-88.5,55.3*,-185.2,-0.5
CCOC(=O)c1ccc(N2C(=O)c3n[nH]c(C)c3C2c2ccc(O)cc2)cc1 (stereo not given),-2.7,3.7,-24.6,15.6,0.2
C[C@H]1CN([C@@H](C)CO)C(=O)Cc2cc(NC(=O)C3CCCCC3)ccc2O[C@H]1CN(C)S(=O)(=O)c1ccc(Cl)cc1,.,.,.,73.6*[16.7 µM],.
C[C@H](CO)N1C[C@H](C)[C@H](CN(C)S(=O)(=O)c2ccccc2)OCCCC[C@H](C)Oc2ccc(NC(=O)c3ccccc3)cc2C1=O,.,.,.,-72.6[16.7 µM],.
CC1CCC(C(C)C)C(OCC(O)CN2CCCC(C)C2)C1 (stereo not given),-4.3,-8.4,6.9,13.7,0.0
COc1ccc(C2CC(c3cccs3)=NN2C(=O)CCl)cc1OC (stereo not given),-8.7,-5.5,8.1,61.6*,0.4
CNC[C@H](CC1CCCCC1)NC[C@H](Cc1ccccc1)NCCC12CC3CC(CC(C3)C1)C2,-3.2,16.1,-11.0,92.9*,-0.4
O=C(OC(C(=O)Nc1ccc(Cl)cc1C(F)(F)F)c1ccccc1)c1c(Cl)cccc1Cl (stereo not given),2.9,11.3,8.7,73.3*,0.1
C[C@H](CO)N1C[C@H](C)[C@H](CN(C)CC2CC2)Oc2cc(C#Cc3cccnc3)ccc2S1(=O)=O,.,.,.,2.2[16.7 µM],.
